# The full list was thinned out, with hits kept by preference.
# Dicer processing = inhibitors of Dicer pre-microRNA processing, primary screen, biochemical, cat-ELCCA, chemiluminescence. Endoribonuclease Dicer (Homo sapiens), Q9UPY3. cat-ELCCA pre-miR-21 Dicer processing; active compounds read high. z-score at 25 µM. 47,000 tested, 6% active; in the data active means z-score above about 3, passing the limit was not always enough;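 further: plate controls were vehicle for no effect and no enzyme for full effect; higher signal means more uncleaved substrate so more Dicer inhibition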
# Target sequence (Q9UPY3 whole entry, looked up): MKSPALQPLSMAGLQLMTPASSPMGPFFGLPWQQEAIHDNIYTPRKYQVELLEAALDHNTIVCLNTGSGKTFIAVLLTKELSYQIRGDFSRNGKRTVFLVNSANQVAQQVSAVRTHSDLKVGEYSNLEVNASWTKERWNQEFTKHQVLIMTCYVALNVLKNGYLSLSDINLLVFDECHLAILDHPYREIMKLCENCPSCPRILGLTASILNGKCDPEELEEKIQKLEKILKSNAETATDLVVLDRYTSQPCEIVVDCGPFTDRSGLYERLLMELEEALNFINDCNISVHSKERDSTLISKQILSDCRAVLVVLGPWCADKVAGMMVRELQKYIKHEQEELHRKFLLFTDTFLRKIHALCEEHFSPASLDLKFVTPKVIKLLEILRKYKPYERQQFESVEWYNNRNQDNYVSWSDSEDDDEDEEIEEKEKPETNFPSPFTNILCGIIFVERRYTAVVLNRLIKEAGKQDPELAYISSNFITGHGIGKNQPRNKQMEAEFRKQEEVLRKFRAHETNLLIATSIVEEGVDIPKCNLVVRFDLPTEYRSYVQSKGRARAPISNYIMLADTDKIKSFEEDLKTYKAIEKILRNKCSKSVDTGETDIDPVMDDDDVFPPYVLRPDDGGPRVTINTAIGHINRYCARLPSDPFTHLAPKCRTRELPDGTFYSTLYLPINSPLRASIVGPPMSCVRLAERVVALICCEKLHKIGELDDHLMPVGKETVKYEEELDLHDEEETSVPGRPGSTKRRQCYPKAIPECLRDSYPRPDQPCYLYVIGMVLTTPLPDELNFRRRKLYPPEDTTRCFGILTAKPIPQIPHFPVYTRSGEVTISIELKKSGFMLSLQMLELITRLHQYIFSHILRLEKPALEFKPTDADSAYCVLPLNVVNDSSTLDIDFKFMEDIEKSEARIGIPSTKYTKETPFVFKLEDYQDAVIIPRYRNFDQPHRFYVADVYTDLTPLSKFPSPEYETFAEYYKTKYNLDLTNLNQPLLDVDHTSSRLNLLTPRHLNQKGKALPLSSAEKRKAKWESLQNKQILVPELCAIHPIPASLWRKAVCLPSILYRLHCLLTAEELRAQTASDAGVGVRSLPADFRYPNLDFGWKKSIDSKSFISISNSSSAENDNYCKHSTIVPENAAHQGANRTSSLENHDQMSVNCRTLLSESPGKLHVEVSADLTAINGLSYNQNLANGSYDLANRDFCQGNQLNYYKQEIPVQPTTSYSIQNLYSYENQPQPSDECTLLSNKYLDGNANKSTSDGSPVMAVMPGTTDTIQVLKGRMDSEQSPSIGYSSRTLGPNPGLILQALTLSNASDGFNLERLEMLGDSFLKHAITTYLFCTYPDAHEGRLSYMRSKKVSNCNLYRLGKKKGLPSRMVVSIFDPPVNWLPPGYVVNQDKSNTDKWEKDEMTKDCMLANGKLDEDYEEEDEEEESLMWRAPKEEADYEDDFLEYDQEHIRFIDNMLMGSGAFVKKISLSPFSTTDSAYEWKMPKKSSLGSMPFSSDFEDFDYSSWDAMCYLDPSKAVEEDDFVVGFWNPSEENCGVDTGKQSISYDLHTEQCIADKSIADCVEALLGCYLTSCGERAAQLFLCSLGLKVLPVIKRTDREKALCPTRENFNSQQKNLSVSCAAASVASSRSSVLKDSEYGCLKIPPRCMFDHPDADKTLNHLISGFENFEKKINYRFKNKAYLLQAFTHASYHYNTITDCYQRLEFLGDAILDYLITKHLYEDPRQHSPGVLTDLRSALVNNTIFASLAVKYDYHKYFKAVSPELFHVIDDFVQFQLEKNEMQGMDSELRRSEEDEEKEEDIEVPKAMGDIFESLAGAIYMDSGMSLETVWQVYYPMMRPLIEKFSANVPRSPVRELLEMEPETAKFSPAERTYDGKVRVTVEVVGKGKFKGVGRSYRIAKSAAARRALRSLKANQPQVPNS
# * marks the source's active call; other numbers are inactive results.
SMILES,Dicer processing
Cc1nc2ccccc2c2c1C(=O)N(c1cccc(C(=O)OCC(=O)C(C)(C)C)c1)C2=O,-1.5
CN1CCN(C(c2ccccc2)c2ccc(Cl)cc2)CC1 (configuration not stated),-0.11
O=c1c(Sc2ccccc2)c(O)cc(-c2ccccc2)n1-c1ccccc1,0.19
CCC(Sc1nnc2c3ccccc3n(C)c2n1)C(=O)Nc1nnc(C)s1 (configuration not stated),-0.49
COc1ccc(NC(=S)NNC(=O)c2nc3ccccc3c(=O)[nH]2)cc1,0.33
CN1C(C(=O)c2ccccc2)=C(OC(=O)COc2ccccc2)c2ccccc2S1(=O)=O,-0.59
CCCCCCCC1C(=O)N(S(=O)(=O)c2ccccc2Cl)N=C1C (configuration not stated),35
Cc1ccc(-c2n[nH]c(=O)c3ccccc23)cc1S(=O)(=O)NC(C)(C)C,0.82
C=CCNC(=S)NNC(=O)c1sc2nnc(-c3ccccc3)c(-c3ccccc3)c2c1N,16
CCCCSC1=C(C#N)C(=O)NC(c2ccc(OC)cc2)S1 (configuration not stated),-2
CCOC(=O)Cn1c(=O)c2ccsc2c2c(C#N)c(SC)sc21,-0.99
Oc1ccccc1C1=NN2C(C1)c1cc(Br)ccc1OC2c1ccsc1 (configuration not stated),4.2*
Cc1nnc(N2C(=O)C(=O)/C(=C(/O)c3ccc(F)cc3)C2c2cccc(Oc3ccccc3)c2)s1 (configuration not stated),1.6
COc1ccc(-c2nc3n(n2)C(=O)CC(c2ccc(Cl)cc2)S3)cc1 (configuration not stated),4.5*
Cc1cc(O)c(C(C)C)cc1NS(=O)(=O)c1ccccc1,4.2*
C=CCN1C(=O)C2(/C(=C(/O)c3ccc(C)cc3)C(=O)C(=O)N2CCCOC)c2ccccc21 (configuration not stated),0.49
Cc1nc(C)c(-c2csc(Nc3ccc(O)cc3)n2)s1,6.1*
COC(=O)COc1ccc2c(=O)c(-c3ccccc3OC)c(C(F)(F)F)oc2c1,2.4
COc1ccc(C(=O)Cn2c3ccccc3n3ncnc23)cc1,1.9
C=CCOc1ccc(C(=O)N(Cc2ccc(OC)c(OC)c2)C2CCS(=O)(=O)C2)cc1 (configuration not stated),1.4
O=C(CSc1nc2c(c(C(F)(F)F)n1)CCc1ccccc1-2)N1CCCC1,1.3
CC(=O)/C(N=Nc1c(F)cccc1F)=C(\C)O,3.4*
O=C(O)C1CC(=O)N(CCc2cccs2)C1 (configuration not stated),0.21
CCOCCOC(=O)C1=C(C)NC2=C(C(=O)CC(c3cccs3)C2)C1c1ccc(OC)c(O)c1 (configuration not stated),-0.96
Cc1[nH]c2ccccc2c(=O)c1CN1CCOCC1,-0.84
SMILES,Dicer processing
CSc1cccc(NC(=O)C(=O)N/N=C/c2ccc(N(C)C)cc2Cl)c1,-2.9
N#CCC(=O)NNC(=S)NC1CCCCC1,-1
COC(=O)c1sc(N2C(=O)C(O)=C(C(=O)c3cccs3)C2c2ccc(F)cc2)nc1C (configuration not stated),1.4
O=C(O)c1coc2c1/C(=N/Nc1c(Cl)cc(Cl)cc1Cl)CCC2,3.8*
CCOCCOC(=O)C1=C(C)NC2=C(C(=O)CC(c3cccs3)C2)C1c1ccc(Cl)cc1 (configuration not stated),1.9
CSC1=NC(C)(C)Cc2cc3c(cc21)OCCO3,3.3*
CN1c2ccsc2C(=O)/C(=C\Nc2ncccn2)S1(=O)=O,-0.34
COc1ccc(N2C(=O)CC(N3CCN(C)CC3)C2=O)cc1 (configuration not stated),-1.6
FC(F)(F)c1cc(-c2ccccc2)nc2ncnn12,-0.01
CCOC(CN(c1ccc(F)cc1)S(=O)(=O)c1ccc(F)cc1F)OCC,-2.1
Cc1nc2c(=O)n(-c3ccc(F)cc3F)nc(C)c2s1,3.2*
O=c1c(Oc2ccccc2Br)c(C(F)(F)F)oc2cc(O)ccc12,1
Fc1ccccc1CN1CCN(C2CCCCC2)CC1,4.1*
Cc1ccc(-c2nnc(-c3cccs3)o2)cc1,2.9
Cc1nnc(Nc2cccc(Cl)c2C)s1,3.4*
NC1=NC(c2ccccc2)n2c(nc3ccccc32)N1 (configuration not stated),2.2
COc1ccc(C2C(C#N)=C3N=C(N)c4ccccc4N3C3=C2C(=O)CC(C)(C)C3)cc1 (configuration not stated),-1.2
COc1ccc(OC)c(C2Oc3c(OC)cccc3C3CC(c4ccccc4O)=NN32)c1 (configuration not stated),0.8
CCCNC(=O)Cn1cnc2c1c(=O)n(C)c(=O)n2C,-0.92
O=C(c1cccnc1)N1CCN(c2ccc3ccccc3n2)CC1,4.2*
O=C1N=C(c2ccccc2)C(c2ccccc2)N1 (configuration not stated),2.9
O=C1c2ccccc2-c2nc3ncnn3c(-c3ccc(F)cc3)c21,1.6
Cc1ccc2oc(-c3ccc(F)cc3)c(O)c(=O)c2c1,0.72
Cc1cc(NS(=O)(=O)c2ccc(NS(=O)(=O)c3cc(C)c(Cl)cc3C)cc2)no1,-0.44
